# In all, about 330,000 compounds went through this assay and about 5,800 (1.8%) were called active. Shown is part of a subset that was picked to be rich in actives. A number with no mark means an inactive call. Cut-off read from the data, not from the text of the source: active = inhibition mostly above about 38% (no sharp cut-off); inactive = mostly below about 40%.
# Biological target: Orexin/Hypocretin receptor type 1 (Homo sapiens) (UniProt O43613)
# Experiment: antagonists of human orexin 1 receptor (OX1R) (AID 485270);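 note: 0% = agonist challenge alone and 100% = reference antagonist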
# Settings: OX1R-expressing cells, FRET antagonist read-out; at 6.6 µM; stronger effect = higher value
# Sequence of Orexin/Hypocretin receptor type 1 (Homo sapiens) (O43613 whole entry, looked up): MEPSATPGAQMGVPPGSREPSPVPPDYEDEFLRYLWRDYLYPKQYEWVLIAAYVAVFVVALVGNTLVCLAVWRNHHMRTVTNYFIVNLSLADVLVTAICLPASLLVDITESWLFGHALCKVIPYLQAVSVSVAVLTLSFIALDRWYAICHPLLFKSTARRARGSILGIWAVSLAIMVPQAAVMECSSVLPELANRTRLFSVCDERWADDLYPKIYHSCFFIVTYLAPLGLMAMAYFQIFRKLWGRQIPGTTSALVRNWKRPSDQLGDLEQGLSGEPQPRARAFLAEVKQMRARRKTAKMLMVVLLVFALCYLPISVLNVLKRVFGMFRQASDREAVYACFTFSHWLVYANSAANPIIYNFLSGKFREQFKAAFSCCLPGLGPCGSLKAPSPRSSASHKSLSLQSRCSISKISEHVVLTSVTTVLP
row,Structure (SMILES),inhibition
1,COc1ccc(OC)c(NC(=O)C2CCCN2S(=O)(=O)c2cccc3nsnc23)c1 (centres undefined),44.2% (active)
2,COc1cccc(CNS(=O)(=O)c2ccc3c(c2)CC(C)N3C(=O)C2CCC2)c1 (centres undefined),53.7% (active)
3,C=CCn1c(SCc2c(C(=O)OC)sc(N)c2C(=O)OC)nnc1-c1ccc(Cl)cc1,45.4% (active)
4,O=S(=O)([N-]c1nc2ccccc2nc1-[n+]1ccc(Cc2ccccc2)cc1)c1ccc(Br)s1,20.8%
5,COc1ccc(C(=O)NCC(=O)N/N=C/c2ccc([N+](=O)[O-])o2)cc1OC,40%
6,O=C(N/N=C/c1sc(N2CCCCC2)nc1-c1cccs1)c1cccnc1,111% (active)
7,CC(Oc1ccc2c(-c3ccccc3)cc(=O)oc2c1)C(=O)NC(Cc1c[nH]c2ccccc12)C(=O)O (centres undefined),12.5%
8,O=C(COC(=O)/C=C/c1cccc(Cl)c1)NCc1cccs1,5.6%
9,COc1ccccc1N(CCOc1ccccc1)S(=O)(=O)c1ccccc1,26.3%
10,CCCCN(CC)C(=O)C1CCCN(S(=O)(=O)c2cccc3nsnc23)C1 (centres undefined),39.7% (active)
11,O=C(COc1ccc([N+](=O)[O-])cc1Cl)Nc1ccc2[nH]c(=O)[nH]c2c1,9.15%
12,CCCCC(=O)Nc1cc(C)c2c(=O)oc3ccccc3c2n1,1.27%
13,O=C(COC(=O)c1ccco1)Nc1ccc(Cl)cn1,1.22%
14,CS(=O)(=O)N(CC(=O)N1CCN(c2cccc(Cl)c2)CC1)c1ccccc1,-2.69%
15,CCC(C(=O)NCc1ccc(OC)cc1)n1nc(C)n2c(cc3occc32)c1=O (centres undefined),9.82%
16,C[C@@H]1CN([C@@H](C)CO)C(=O)c2cc(NC(=O)C3CC3)ccc2O[C@H]1CN(C)C,1.14%
17,CC(OC(=O)c1ccc(Cl)cc1O)C(=O)NCCC1=CCCCC1 (centres undefined),5.93%
18,COCCCNC(=S)NC(=O)c1ccc([N+](=O)[O-])cc1,89.6% (active)
19,COc1cccc(/C=C/c2ccc3ccccc3n2)c1OC(C)=O,92% (active)
20,COc1cc(C(=O)OCc2cc(=O)n3ccsc3n2)ccc1OC(C)C,8.65%
21,CC(C)(C)c1ccc(C(=O)NCC(=O)OCN2C(=O)c3ccccc3C2=O)cc1,-0.82%
22,COc1cc2ccccc2cc1C(=O)Nc1ccc(NC(=O)c2cccs2)cc1,10.3%
23,CSCCC1NC(=O)N(CC(=O)Nc2cccc(S(=O)(=O)N3CCCCCC3)c2)C1=O (centres undefined),12.6%
24,CN1CCN(/N=C2/C(=O)Nc3ccc([N+](=O)[O-])cc32)CC1,72.6%
25,COc1cccc(CC2(CO)CCCN(Cc3ccc(OC(F)F)cc3)C2)c1 (centres undefined),13.4%

row,Structure (SMILES),inhibition
1,CN(C)C(=O)CCc1ccc2c3c([nH]c2c1)[C@]1(C)[C@@H](C(=O)N2CCCCC2)C[C@H](CC(=O)NCCC2=CCCCC2)C(=O)N1CC3,10.5%
2,Cc1ccc(-c2noc(CSc3nnc(-c4ccccc4)n3C)n2)cc1,14.3%
3,Cc1ccc(S(=O)(=O)N2CCN(C(=O)Cn3c(=O)cnc4ccccc43)CC2)c(C)c1,16.2%
4,O=C(CSc1nccn1-c1cccc(F)c1)NC1CCCC1,1.88%
5,CN1CCN(CC(=O)Nc2cccc([N+](=O)[O-])c2)CC1,28%
6,CCOc1ccc(OCC)c(NC(=O)CN(C)S(=O)(=O)c2cccc3nsnc23)c1,41.7%
7,CC(C)c1ccc(C(=O)OC2CCOC2=O)cc1 (centres undefined),27.2%
8,CCOC(=O)CCCCCC(=O)Nc1ccc2c(c1)CC(=O)N([C@@H](C)CO)C[C@H](C)[C@@H](CN(C)Cc1ccccc1)O2,0.83%
9,O=C(Nc1ncc([N+](=O)[O-])s1)C1COc2ccccc2O1 (centres undefined),57.4% (active)
10,CC(=O)c1ccc(-c2nnc(CCC(=O)N(C)Cc3cnc4ccccn34)o2)s1,40.1% (active)
11,CN(C)C(=O)c1coc2nc3ccccc3nc12,7.78%
12,C[C@@H]1C(c2ccc(F)cc2)=NN(c2ccc(Br)cc2)[C@H]1C(=O)N1CCOC1=O,13.5%
13,O=C(CC(n1cncn1)C(Cl)(Cl)Cl)c1ccc([N+](=O)[O-])cc1 (centres undefined),24.6%
14,C[C@H](CO)N1C[C@H](C)[C@@H](CN(C)C(=O)Nc2ccc3c(c2)OCO3)Oc2c(cccc2N(C)C)C1=O,-4.67%
15,O=C(NNS(=O)(=O)c1ccc([N+](=O)[O-])cc1)C1CCCCC1,34.2%
16,COC(=O)c1ccc(NC(=O)c2cc3c(CO)cnc(C)c3oc2=Nc2cccc(C(N)=O)c2)cc1,7.42%
17,O=C(Nc1ccccn1)C1CCN(S(=O)(=O)c2ccc3c(c2)OCCO3)CC1,-0.64%
18,Cc1ccc(S(=O)(=O)N2[C@@H](c3cccc(Cl)c3)C(C(=O)O)=CC[C@H]2c2ccc(Cl)c(Cl)c2)cc1,81.4% (active)
19,C=CC[C@@H](CC(=O)N[C@@H](CO)Cc1ccccc1)C(=O)N[C@H](COC(=O)[C@H](CC=C)CC(=O)OC(C)(C)C)Cc1ccccc1,3.4%
20,CC(=O)Nc1ccc(Nc2c([N+](=O)[O-])cc(S(C)(=O)=O)cc2[N+](=O)[O-])cc1,98% (active)
21,COc1ccc(NC(=O)CN2C(=O)CSc3ccc(S(=O)(=O)N4CCC(C)CC4)cc32)cc1,3.75%
22,Cc1ccc(C)c(NC(=O)COC(=O)c2nn(C)c(=O)c3ccccc23)c1,4.64%
23,CC(C)(C)n1ncc2c(=O)n(Cc3c(Cl)cccc3Br)cnc21,11.1%
24,O=C(OCC(=O)N1CCCCC1)c1ccc(OC(F)(F)F)cc1,10.9%
